From PubChem BioAssay AID743192 (National Center for Advancing Translational Sciences (NCATS), 2013)
The source made the active and inactive calls. The call rests on the fitted dose curve; in most records, active means well fitted curve in the direction sought with a large enough effect; inactive means no such curve, though single readings can be large or run the other way.

target: L-lactate dehydrogenase B chain (Homo sapiens) (UniProt P07195); assay: Extended Characterization of HPGD Inhibitors: Counterscreen Against LDHB; conditions: LDHB enzyme, diaphorase/resazurin coupled fluorescence; series mostly up to 114 µM; activity, negative = inhibition: at the top concentration
Sequence (P07195 whole entry, looked up): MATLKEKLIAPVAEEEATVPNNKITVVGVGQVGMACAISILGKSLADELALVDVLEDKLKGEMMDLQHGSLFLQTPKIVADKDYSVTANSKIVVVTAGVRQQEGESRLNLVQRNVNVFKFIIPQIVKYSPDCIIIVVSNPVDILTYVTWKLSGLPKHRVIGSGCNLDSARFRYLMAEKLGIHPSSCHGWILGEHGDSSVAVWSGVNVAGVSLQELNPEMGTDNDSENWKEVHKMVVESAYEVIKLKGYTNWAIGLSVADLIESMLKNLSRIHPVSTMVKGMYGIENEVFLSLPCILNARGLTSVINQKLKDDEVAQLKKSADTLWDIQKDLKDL
Description: The central role of HPGD is to inactivate prostaglandins such as prostaglandin E2 (PGE2) or prostaglandin D2 (PGD2). These prostaglandins are involved in a number of processes, including inflammation, differentiation, and cellular signaling, which makes HPGD an important target for pharmacological intervention. A number of prostaglandins of particular biological interest have been identified as substrates of HPGD. […] Over-production of PGE2 has been reported to promote tumor-associated neovascularization, cell proliferation, and tumor growth. […] In order to further characterize the compounds, we ran them against an LDHB counterscreen. LDHA converts pyruvate to lactate while regenerating NAD+ from NADH. LDHA enzymatic activity is then coupled to the activity of diaphorase, which reversibly catalyzes the reaction of NAD+ to NADH while simultaneously reducing resazurin to the fluorescent resorufin. This change in fluorescence signal (excitation 544 nm; emission, 590 nm) was monitored using the ViewLux CCD imager (Perkin Elmer). Data were normalized against no enzyme control wells and no compound control wells. NIH Chemical Genomics Center [NCGC] NIH Molecular Libraries Probe Centers Network [MLPCN] MLPCN Grant: MH084681 Assay Submitter (PI): Structural Genomics Consortium
3 uL of LDHB enzyme in assay buffer are added to plate before 23 nL of compound/control are pinned into the solution. After a 15 min incubation, 1 uL of NADH (60 uM final) and sodium pyruvate (160 uM final) are added, incubated at 8 min at RT before another 1 uL of Diaphorase / Resazurin is added. The plate is read on the ViewLux after a 10 min RT incubation

Row | Structure (SMILES) | activity, negative = inhibition
1 | COc1ccc(-n2cnc3cc(C(=O)N4CCCCC4)ccc32)cc1 | 5.92% (inactive)
2 | Cc1cc(-c2nnc3n2CCCCC3)c(C)n1-c1cccc(Cl)c1 | 1.42% (inactive)
3 | Cc1cc(-c2nnc3n2CCCCC3)c(C)n1-c1cccc(C#N)c1 | 0.167% (inactive)
4 | Cc1cccc(-n2cnc3cc(C(=O)N4CCCC(C(F)(F)F)C4)ccc32)c1 (stereo not given) | 3.07% (inactive)
5 | Cc1cc(-c2nnc3n2CCCCC3)c(C)n1-c1cccc(C(F)(F)F)c1 | 4.68% (inactive)
6 | Cc1cccc(-n2cnc3cc(C(=O)N4CCCC(C)(C)C4)ccc32)c1 | -0.0782% (inactive)
7 | O=C(c1ccc2c(c1)ncn2-c1cccc(C(F)(F)F)c1)N1CCCCC1 | 5.8% (inactive)
8 | Cc1cc(-c2nnc3n2CCCCC3)c(C)n1-c1ccc(Cl)c(Cl)c1 | 11% (inactive)
9 | Cc1ccc(-n2c(C)cc(-c3nnc4n3CCCCC4)c2C)cc1 | 7.15% (inactive)
10 | O=C(c1ccc2c(c1)ncn2-c1cccc(Cl)c1)N1CCCCC1 | 11.5% (inactive)
